# Results reported in the supplement of paper PMC6992640.
# ± gives the standard deviation of the averaged measurements.
# What was measured:
# HCI11 = cells of an ER-positive luminal breast cancer xenograft; assay: cell viability (% of vehicle); higher = less cytotoxic; conditions: 10 µM; 72 h
# HCI09 = cells of a triple-negative luminal androgen receptor type breast cancer xenograft; assay: as above; conditions: 10 µM; 72 h
# HCI16 = cells of a triple-negative basal-like breast cancer xenograft; assay: as above; conditions: 10 µM; 72 h
# UCD52 [1] = cells of a triple-negative basal-like breast cancer xenograft; assay: as above; conditions: 10 µM; 72 h
# HCI03 = cells of an ER-positive luminal breast cancer xenograft; assay: as above; conditions: 10 µM; 72 h
# HCI13 = cells of an ER-positive luminal breast cancer xenograft; assay: as above; conditions: 10 µM; 72 h
# WHIM2 = cells of a triple-negative basal-like breast cancer xenograft; assay: as above; conditions: 10 µM; 72 h
# HCI01 = cells of a triple-negative basal-like breast cancer xenograft; assay: cell viability of combination (% of vehicle); higher = less cytotoxic; conditions: 1 µM; 72 h; partner dose: 10 nM
# Procedure: (§1)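 PDX cells were treated for 72 h with each drug at 1 µM plus carfilzomib (10 nM; 100 nM for WHIM2). Luciferase viability is expressed as percent of vehicle.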
# UCD52 [2] = assay: as above; conditions: 1 µM; 72 h; partner dose: 10 nM
# Procedure: as §1
# WHIM30 = cells of a triple-negative basal-like breast cancer xenograft; assay: cell viability (% of vehicle); higher = less cytotoxic; conditions: 10 µM; 72 h
compound,measurement,setting,value
Cc1oncc1C(=O)Nc1ccc(C(F)(F)F)cc1 [Leflunomide],cell viability,HCI11,194
CC(=O)Oc1ccccc1C(=O)Nc1ncc([N+](=O)[O-])s1 [Nitazoxanide],cell viability,HCI09,161 ± 140
same,cell viability,HCI11,168
same,cell viability,HCI16,128
same,cell viability,UCD52 [1],154 ± 8.6
O=C(CCCCCCNC(=O)c1cnc(N(c2ccccc2)c2ccccc2)nc1)NO [Rocilinostat (ACY-1215)],cell viability,HCI03,108
same,cell viability,HCI09,45.1 ± 28
same,cell viability,HCI13,49.3 ± 7.8
same,cell viability,WHIM2,51.2 ± 8.8
CN1CCN(CCOc2cc(OC3CCOCC3)c3c(Nc4c(Cl)ccc5c4OCO5)ncnc3c2)CC1 [Saracatinib (AZD0530)] + CC(C)C[C@H](NC(=O)[C@H](CCc1ccccc1)NC(=O)CN1CCOCC1)C(=O)N[C@@H](Cc1ccccc1)C(=O)N[C@@H](CC(C)C)C(=O)[C@@]1(C)CO1 [Carfilzomib],cell viability of combination,HCI01,66.1
same,cell viability of combination,UCD52 [2],39.3
CNCCCC12CCC(c3ccccc31)c1ccccc12.Cl [Maprotiline HCl] + CC(C)C[C@H](NC(=O)[C@H](CCc1ccccc1)NC(=O)CN1CCOCC1)C(=O)N[C@@H](Cc1ccccc1)C(=O)N[C@@H](CC(C)C)C(=O)[C@@]1(C)CO1 [Carfilzomib],cell viability of combination,HCI01,76.5
same,cell viability of combination,UCD52 [2],55.5
Cc1ccc(C(=O)N(CCCN)C(c2nc3cc(Cl)ccc3c(=O)n2Cc2ccccc2)C(C)C)cc1 (stereo not given) + CC(C)C[C@H](NC(=O)[C@H](CCc1ccccc1)NC(=O)CN1CCOCC1)C(=O)N[C@@H](Cc1ccccc1)C(=O)N[C@@H](CC(C)C)C(=O)[C@@]1(C)CO1 [Carfilzomib],cell viability of combination,HCI01,88.6
same,cell viability of combination,UCD52 [2],42.9
Cc1nc(Nc2ncc(C(=O)Nc3c(C)cccc3Cl)s2)cc(N2CCN(CCO)CC2)n1 + CC(C)C[C@H](NC(=O)[C@H](CCc1ccccc1)NC(=O)CN1CCOCC1)C(=O)N[C@@H](Cc1ccccc1)C(=O)N[C@@H](CC(C)C)C(=O)[C@@]1(C)CO1 [Carfilzomib],cell viability of combination,HCI01,61.3
same,cell viability of combination,UCD52 [2],32.4
CC(=Cc1ccccc1)C=C1SC(=S)N(CC(=O)O)C1=O [Epalrestat],cell viability,HCI03,112
same,cell viability,HCI11,96.4
same,cell viability,HCI13,170 ± 10
same,cell viability,HCI16,102
same,cell viability,UCD52 [1],102 ± 11
same,cell viability,WHIM30,134 ± 29
COC(=O)C1=C(C)NC(C)=C(C(=O)OCCN(C)Cc2ccccc2)C1c1cccc([N+](=O)[O-])c1.Cl (stereo not given) [Nicardipine HCl] + CC(C)C[C@H](NC(=O)[C@H](CCc1ccccc1)NC(=O)CN1CCOCC1)C(=O)N[C@@H](Cc1ccccc1)C(=O)N[C@@H](CC(C)C)C(=O)[C@@]1(C)CO1 [Carfilzomib],cell viability of combination,HCI01,115
same,cell viability of combination,UCD52 [2],52
